TbREL1 inh = TbREL1 inhibition, primary screen | actives 0.49% (n = 89,000) | inhibition, % at 9.66 µM | TbREL1 RNA ligation, FRET fluorescence | P86926;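 active = inhibition above the mean inhibition across all screened compounds plus 3 SD, cut at about 11% in these data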
Target sequence (P86926 whole entry, looked up): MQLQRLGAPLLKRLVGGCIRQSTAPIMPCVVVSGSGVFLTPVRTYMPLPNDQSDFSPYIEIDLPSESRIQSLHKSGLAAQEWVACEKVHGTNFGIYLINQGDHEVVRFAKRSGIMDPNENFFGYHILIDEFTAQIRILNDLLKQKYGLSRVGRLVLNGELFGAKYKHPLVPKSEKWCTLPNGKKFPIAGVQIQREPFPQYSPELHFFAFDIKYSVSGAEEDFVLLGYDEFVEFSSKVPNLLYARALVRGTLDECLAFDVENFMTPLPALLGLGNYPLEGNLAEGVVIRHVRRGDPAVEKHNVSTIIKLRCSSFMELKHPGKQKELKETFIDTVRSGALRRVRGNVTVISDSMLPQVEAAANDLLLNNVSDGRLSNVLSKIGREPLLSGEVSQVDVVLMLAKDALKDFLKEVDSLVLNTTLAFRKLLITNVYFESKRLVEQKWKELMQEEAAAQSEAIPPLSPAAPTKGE
TbREL1 conf = TbREL1 inhibition, confirmation; TbREL1 RNA ligation, FRET fluorescence; inhibition, % at 9.66 µM; actives 37% (n = 390); shares compounds with TbREL1 inh;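 active = mean inhibition across replicates above a set limit taken from the earlier primary screen, cut at about 11% in these data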
Hits are given with their value; 0 = inactive. This excerpt belongs to a sample that is enriched for hits.

SMILES	TbREL1 inh	others
Cc1ccc(-n2c(SCc3cccc(F)c3)nc3ccccc3c2=O)cc1	0
O=C(/C=C\c1ccccc1[N+](=O)[O-])Nc1ccccc1	12.1	TbREL1 conf=0
COCCN=C1N[C@@H](c2ccc(Br)cc2)C(C(=O)OC)=C(C)N1Cc1ccccc1	0
O=C(CCN1C(=O)S/C(=C/c2ccccc2)C1=O)Nc1ccc(O)c(C(=O)O)c1	14	TbREL1 conf=15
FC(F)(F)c1ccccc1NC(=S)OCCN1CCCC12CCC(c1ccccc1)CC2 (stereo not given)	0
N#Cc1cccc(OCCCN2CCC(C(O)(c3ccccc3)c3ccccc3)CC2)c1	15	TbREL1 conf=0
Cc1ccc(-c2c[n+](Cc3ccc(Cl)c(Cl)c3)c3n2CCC3)cc1	13.4	TbREL1 conf=0
Nc1ccc(C(=O)O)cc1[N+](=O)[O-]	0
CC(C)C[C@H](NC1(C(=O)NC2CCCCC2)CCOCC1)C(=O)NCC(c1ccccc1)c1ccccc1	0
CCC[C@H]1[C@@H](OC(=O)N2CCCC2)CC[C@@]23CCCN2C(=O)CCC[C@@H]13	0
Nc1ccn([C@@H]2O[C@H](C(=O)N3CCN(CCO)CC3)[C@@H](O)[C@H]2O)c(=O)n1	0
COc1ccc(Nc2nc(NCc3ccco3)nc(N)c2[N+](=O)[O-])cc1	0
COC(=O)c1cccc(Cn2ccc3ccc(-c4ccc5ccn(C(=O)c6ccc(C)cc6)c5c4)cc32)c1	0
Cc1ccc(CN2CCCCC(NC(=O)Cc3cccs3)C2=O)cc1 (stereo not given)	0
Cc1ccc(OCCN2C(=O)C(=O)c3cc(C)ccc32)cc1	12	TbREL1 conf=0
N#Cc1cnc(SCC(=O)c2ccccc2)nc1N	0
Cn1cc(CC(=O)Nc2ccc(Nc3cccnc3)cc2)c2ccccc21	0
COc1ccc(Cn2cc(CN3CC(N4CCN(Cc5ccccc5F)CC4)CS3(=O)=O)nn2)cc1 (stereo not given)	0
CCC1CCCCN1S(=O)(=O)c1ccccc1[N+](=O)[O-] (stereo not given)	0
C#CCOCCOCCOCCNc1nc(N2CCN(C(=O)[C@H](Cc3ccc(O)cc3)n3cc([C@@H](N)CC(C)C)nn3)CC2)nc(N2CCN(C(=O)[C@H](Cc3cc4ccccc4[nH]3)n3cc([C@@H](N)CC(C)C)nn3)CC2)n1	0
N#Cc1cccc(NC(=O)O[C@@H]2CC[C@@]34CCCN3C(=O)CCC[C@H]4C2)c1	0
O=S1(=O)c2c(cccc2N2CC[C@@H](O)C2)OCCCN1C1CC1	0
COc1ccc(-c2noc(CNC(=O)c3ccoc3C)n2)cc1	15	TbREL1 conf=0
Cc1ccc(S(=O)(=O)N(C)c2ccc(C(=O)NCC(c3ccccc3)N3CCCC3)cc2)cc1 (stereo not given)	0
O=S(=O)(Nc1cccc(-c2cn3c(n2)SCC3)c1)c1ccccc1F	0
SMILES	TbREL1 inh	others
COc1ccc(C(=O)NCCS(=O)(=O)NCCc2ccccc2)cc1	0
N=c1c2c(ccn1CCCc1ccccc1)Oc1ccc3ccccc3c1C2c1ccccc1 (stereo not given)	0
CC(O)CNc1ncnc2cc(-c3ccc(F)cc3)sc12 (stereo not given)	0
COc1ccc(C[C@@H]2CN3C(=NC[C@@H]3C)N2C[C@H](C)NC(=O)CCC2CCCCC2)cc1	0
O=C(NCc1cccs1)C1C2C=CC3(CN(Cc4ccccc4)C(=O)C13)O2 (stereo not given)	0
CC(C)CCOC(=O)C1C2C=CC3(CN(Cc4cccs4)C(=O)C13)O2 (stereo not given)	0
O=C(NNc1cc(N2CCCC2)nc(N2CCCC2)n1)c1ccc([N+](=O)[O-])cc1	0
Cc1ccc(C(=O)N2[C@@H]3CN(C)C(=O)[C@@]2(Cc2ccccc2)[C@H]2C(=O)N(Cc4ccccc4)C(=O)[C@@H]32)cc1	0
O=C1CCCCC1Nc1ccc([N+](=O)[O-])cc1 (stereo not given)	18	TbREL1 conf=0
Cn1c(Cc2cccs2)nnc1SCC(=O)Nc1ccc2c(c1)OCO2	0
CC(C)(C)NC(=O)C(c1cccnc1)N(C(=O)c1cccs1)c1ccc(C(C)(C)C)cc1 (stereo not given)	0
O=C(Nc1cccc(Cl)c1)NC1CCCCC1	0
COc1ccccc1C(C(=O)c1ccccc1)c1ccc2ccccc2c1 (stereo not given)	0
O=C(NCc1ccccc1)O[C@@H]1CC[C@@]23CCCN2C(=O)CCC[C@H]3C1	0
CCOC(=O)[C@@]12CCC3=C1N(CCC3)C(=O)[C@H](CC(=O)NCC1CCCCC1)C2	0
O=[N+]([O-])c1cc(-c2csc(NCCc3nc4cc(C(F)(F)F)ccc4n3CCCO)n2)ccc1Cl	19.1	TbREL1 conf=0
CCCN(CC1CC1)C(=O)CNc1nnnn1-c1ccccc1	0
C=CCn1c(CNC(=O)c2ccccc2F)nnc1SCC(=O)NC(C)c1ccccc1 (stereo not given)	12.3	TbREL1 conf=0
O=C(O)c1ccccc1-c1ccc(/C=C/c2cc(C(F)(F)F)[nH]c(=O)n2)o1	0
O=C(COc1ccccc1)Nc1c(Cl)ccc2nsnc12	0
COc1ccc(C2C(C(=O)N3CCOCC3)CC(=O)N2c2ccc(OC)cc2)cc1 (stereo not given)	0
